# Screening results deposited in PubChem BioAssay by National Center for Advancing Translational Sciences (NCATS).
# mIDH1 inhibitor: blocks human mutant IDH1 R132H enzyme; 0.093% of 390,000 active; IDH1-R132H enzyme, NADPH consumption, diaphorase/resazurin fluorescence; Potency, µM (doses to about 76.6 µM), without a hit: at the highest dose activity change, negative = inhibition, usual class: inhibitors; O75874; note: potency is the fitted concentration of half-maximal effect; % is set by controls: 0 for no effect and ±100 for the full control effect; nearly all actives have a fitted effect of over 65% in size
# Target sequence (O75874 whole entry R132H, stated change not applied): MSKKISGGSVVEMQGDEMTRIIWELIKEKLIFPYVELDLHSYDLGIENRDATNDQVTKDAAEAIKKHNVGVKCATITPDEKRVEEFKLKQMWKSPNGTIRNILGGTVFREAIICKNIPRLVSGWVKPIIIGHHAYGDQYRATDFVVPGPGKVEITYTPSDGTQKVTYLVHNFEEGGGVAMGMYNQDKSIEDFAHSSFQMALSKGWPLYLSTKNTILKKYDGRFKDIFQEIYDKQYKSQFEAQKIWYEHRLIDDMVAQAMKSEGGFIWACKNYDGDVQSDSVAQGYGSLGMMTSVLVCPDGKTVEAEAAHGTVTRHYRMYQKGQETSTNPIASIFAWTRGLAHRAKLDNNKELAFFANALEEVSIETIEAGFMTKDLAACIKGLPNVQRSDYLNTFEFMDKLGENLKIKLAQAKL
#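 IDH1-R132H (0.5 ug/mL dispensed) in pH 7.5 Tris buffer was preincubated 30 min with compound, then given a substrate mix of 0.016 mM NADPH and 2 mM alpha-KG for 80 min at room temperature; remaining NADPH was read by diaphorase/resazurin fluorescence.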
# CCT modulator: cytosolic chaperonin activity modulation; purified chaperonin ATPase assay, HTRF ADP detection, 30 min; activity change, % (concentration not given with the values), hits read low; 0.3% of 360,000 active; in the data active = activity change below about -30%; note: % is set by controls: 0 for no effect and ±100 for the full control effect
#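 We incubate TRiC, 40 or 20 nM final, with library compounds at 76 uM and 10 uM ATP for 30 min at 37 °C. ADP formed is detected with Transcreener HTRF reagents after 30 min at room temperature.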
# Glioma ERSR ind: induces the endoplasmic reticulum stress response in human glioma cells; U87-MG GRP78 promoter luciferase reporter, 16 h; AID 602332; Potency, µM, for the others: top-dose activation, actives largely listed as activators; 0.02% of 420,000 active; note: potency is the fitted concentration of half-maximal effect; series mostly up to about 76 µM; % of control where 0% means no effect; nearly all actives have a fitted effect of over 35% in size
#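 Stably transfected U87-MG human glioma cells carrying a GRP78-based luminescent sensor were seeded at 1000 cells/well, pin-dosed with compounds and incubated 16 h. Luciferase reagent was then added, and end-point luminescence was read after 10 min at room temperature.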
# Mm-Cpn inhibitor: blocks the Methanococcus maripaludis chaperonin Mm-Cpn. 0.031% of 330,000 active. Potency, µM (doses to about 76.9 µM), inactives show at the top dose activity, negative = inhibition, actives largely listed as inhibitors. purified Mm-Cpn ATPase, ADP Transcreener TR-FRET; note: potency is the fitted concentration of half-maximal effect; % is set by controls: 0 for no effect and ±100 for the full control effect; nearly all actives have a fitted effect of over 80% in size
#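 Inhibition of chaperonin ATP hydrolysis is measured as reduced ADP production, detected by competitive TR-FRET in which signal falls with ADP. Final enzyme 25 nM and ATP 10 uM, reacted 30 min at 37°C.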
# GLS inh: glutaminase GLS (human) inhibition | 0.21% of 410,000 active | Potency, µM (series often up to 45.5 µM), inactives show top-dose activity change, negative = inhibition, usual class: inhibitors | GLS enzymatic activity, qHTS titration | O94925; note: potency is the fitted concentration of half-maximal effect; % is set by controls: 0 for no effect and ±100 for the full control effect
#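 Coupled fluorescence readout: glutamate oxidase/HRP/Amplex Red detect glutamate formed by hKGA from L-glutamine (1 mM solution added). Buffer 45 mM KH2PO4 pH 8.2, 0.02% Tween-20; reads at t0 and 30 min RT.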
# pAkt inh: blocks phosphorylation of Akt; Neuro2A IGF-stimulated pAkt S473 HTRF, 20 min; hits give low values; activity change, % for hits at 50 µM; 0.32% of 360,000 active; AID 651550; in the data active = activity change below about -80%; inconclusive = mostly about -51% to -80%; note: % is set by controls: 0 for no effect and ±100 for the full control effect
#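 Single-point screen (50 µM final compound) in Neuro2A cells stimulated 20 min with 6 nM IGF at 37 deg C. After lysis, Ser473-phosphorylated Akt read by HTRF (ex 330 nm, em 615/665 nm) as the 665/615 ratio.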
# * hit, by the source's call; i = inactive; ? = inconclusive; · = no result given; ! = repeats disagree; [ ] = remark or other dose. Most compounds without a hit are left out; they make up all but 0.85% or so of the library. Unless noted, calls come from the whole dose curve; as a rule, active = well fitted curve in the direction sought with a large enough effect; inconclusive = small, poorly fitted or top-dose-only effect, or another doubt; inactive = no such curve, though single readings can be large; an effect the other way counts as inactive or inconclusive.
SMILES,mIDH1 inhibitor,CCT modulator,Glioma ERSR ind,Mm-Cpn inhibitor,GLS inh,pAkt inh
Cc1cn2cc(CNC(=O)CN3Cc4ccccc4OC(c4ccccc4F)C3)nc2s1 (configuration not stated),·,·,1%,·,·,·
CCOC(=O)c1ccccc1NC(=O)c1c(O)c2ccccc2n(CC)c1=O,2%,-1,1%,-1%,11%,i
COC(=O)C1Sc2[nH]c(=O)sc2C2c3ccccc3OC(=O)C12 (configuration not stated),9%,-4,1%,-6%,·,·
Cc1cc(C(=O)NNS(=O)(=O)c2cc(C(=O)O)ccc2Cl)c(C)n1-c1ccccc1,1%,0,-8%,-2%,20µM*,i
C/C(=N\Nc1ccc(Cl)c(C(=O)O)c1)c1cccc2ccccc12,12%,2,0%,0%,11µM*,i
CN1C=CC=C/C1=C1/SC(=S)N(Cc2ccccc2)C1=O,-2%,-62*,-1%,0%,7%,i
COC(=O)N/N=C/c1ccc([N+](=O)[O-])o1,-6%,1,0%,0%,2%,-115%*
Cc1cc(C(F)(F)F)c2c(=O)[nH]c(=O)n(Cc3ccccc3)c2n1,10%,2,1%,-2%,-4%,i
Cc1ccc(NC(=O)CN(C)C(=O)C(C)OC(=O)CNC(=O)c2ccc(Cl)c([N+](=O)[O-])c2)cc1 (configuration not stated),2%,-77*,0%,2%,7%,i
COc1ccc(-c2cc(C(=O)N3CCN(c4ncccn4)CC3)c3ccccc3n2)cc1OC,9%,-60*,-2%,1%,-3%,i
CN(C)S(=O)(=O)c1cccc(-n2sc3ccccc3c2=O)c1,9%,-2,-9%,0%,?,i
Cc1cccc(CC(=O)N2CCC(n3nccc3NC(=O)C3CC3)CC2)c1,10%,-56*,-4%,-2%,-3%,i
Cc1ccccc1C1(CC(=O)N2CC3(C)CC2CC(C)(C)C3)CC(=O)N(Cc2cccnc2)C1=O (configuration not stated),·,·,-2%,·,·,·
COc1ccc(-n2c(CCNC(=O)c3ccccc3C(F)(F)F)nnc2SC)cc1,·,·,-4%,·,·,·
COC(=O)c1[nH]c(C)c(/C(O)=C2\C(=O)C(=O)N(CCN3CCOCC3)C2c2cccs2)c1C (configuration not stated),4%,4,-4%,0%,-6%,-96%*
CCCCC(=O)N(CCOC)c1nnc(-c2ccc(OC)cc2)s1,3%,-1,-5%,-7%,-11%,-103%*
CC1=C/C(=C\c2ccc(Br)o2)C(=O)O1,-1%,-2,-4%,0%,11µM*,i
O=C(Nc1ccncc1)c1cn(-c2ccccc2)nc1-c1cccs1,2%,-1,-2%,-22%,-6%,i
CCN(CC)C(=O)c1cc2sc3ccccc3c2s1,10%,-2,6%,0%,11%,i
NC1=NC(=O)/C(=C/c2cccc(F)c2)S1,-11%,-1,1%,-3%,-4%,i
C(=N\Nc1nc2ccccc2[nH]1)/c1c[nH]c2ccccc12,3%,-1,?,-6%,13µM*,i
COc1cc(-c2c(OC)cccc2OC)cc2c1OCCN(Cc1cn[nH]c1-c1ccc(Cl)cc1)C2,·,·,4%,·,·,·
CCc1ccc(NCc2cc3cc4c(cc3n(CC(=O)Nc3cccc(OC)c3)c2=O)OCO4)cc1,-3%,·,-2%,·,10µM*,·
Cc1nc(NCc2c(C)nn(C)c2Cl)sc1-c1ccn(CC2COc3ccccc3O2)n1 (configuration not stated),·,·,-2%,·,·,·
CCc1ccc(NC(=O)CSc2nccn2-c2ccc(F)cc2)cc1,-7%,·,0%,·,3%,·
SMILES,mIDH1 inhibitor,CCT modulator,Glioma ERSR ind,Mm-Cpn inhibitor,GLS inh,pAkt inh
Cc1cnc(C)c(-c2cccc3c2OC(CNC(=O)C2(c4ccc(Cl)cc4)CC2)C3)n1 (configuration not stated),·,·,-1%,·,·,·
CCSc1nnc(C(C)NS(=O)(=O)c2cccc(Cl)c2C)n1C (configuration not stated),·,·,-7%,·,·,·
CCC(=O)N1c2ccccc2NC2=C(C(=O)CC(c3ccco3)C2)C1c1ccco1 (configuration not stated),-6%,0,-4%,-2%,-11%,i
CC(O)(c1cccc(F)c1)c1nc(-c2ccncc2)cs1 (configuration not stated),·,-31*,-5%,·,5%,i
COCCNC(=O)c1cn(C2CCN(C3CCCC3)CC2)nn1,·,·,-4%,·,·,·
COc1ccc(S(=O)(=O)Cc2ccc(C(=O)O)o2)cc1,0%,2,-2%,0%,-1%,i
Cc1c(-c2ccnc3cc(C(=O)O)nn23)cnn1C,0%,-3,-4%,-3%,7.9µM*,i
Cc1cccc2cc(C#N)c(SCC(=O)N3CC(=O)Nc4ccccc43)nc12,0%,-45*,-5%,?,2%,?
Cc1onc(-c2c(F)cccc2Cl)c1C(=O)NCc1ccccn1,-3%,-1,-1%,0%,-27%,-109%*
COC(=O)[C@@H]1C[C@@H](NC(=O)c2cccc3c(C)c(C)[nH]c23)CN1Cc1cccc2ccccc12,·,·,-3%,·,·,·
C=CCn1c(C)cc(C(=O)CSc2nc3ccccc3c(=O)[nH]2)c1C,0%,2,-5%,3%,104%,-110%*
COc1ccc(-c2nnc3n2N=C(C)CS3)cc1,1%,2,-1%,0%,-7%,-84%*
COc1ccc(NC(=O)C(c2ccc(OC)cc2)N(Cc2ccco2)C(=O)CC2NC(=O)NC2=O)cc1 (configuration not stated),3%,-1,-4%,3%,1%,i
Oc1ccc(NCc2cccs2)cc1,9%,0,?,-1%,11µM*,i
CC(C)(C)c1csc(NNC(=O)c2ccc(Br)cc2)n1,-14%,-2,-3%,-9%,5µM*,i
COc1ccccc1-c1c(C)oc2c(CN3CCN(CCO)CC3)c(O)ccc2c1=O,3%,-52*,-2%,0%,40%,·
CCOC(=O)c1c(N)sc(C(=O)N2CCOCC2)c1C,-3%,-4,-4%,-2%,-12%,·
COc1cc(NC(=O)CN(c2cc(C)cc(C)c2)S(=O)(=O)c2c(C)[nH]c(=O)[nH]c2=O)cc(OC)c1,12%,-13,0%,-5%,4%,i
